Here are results for six compounds from PubChem BioAssay.

Assay [1] can be described thus: binders of probe aFSTL3 on microarray, primary screen, stem cell growth factor project, biochemical, small-molecule microarray, fluorescence 635/667 (AID 1064).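 Also: measures binding of the biotinylated anti-FSTL3 antibody to printed compounds.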 Conditions: higher = more signal.
Assay [2] is described as follows: binders from COS7 lysate, DM2A8 probe, primary screen, torsin A project, cell lysate, small-molecule microarray, fluorescence 635/667 (AID 1065). Conditions: higher = more signal, COS7 lysate expressing mutant human TOR1A.
Assay [3] can be described thus: binders of probe aFGF2 on microarray, primary screen, stem cell growth factor project, biochemical, small-molecule microarray, fluorescence 635/667 (AID 1067).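 Also: measures binding of biotinylated aFGF2 protein to printed compounds on slides; z-score merges feature fluorescence and signal-to-noise across triplicate slides.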 The note with it: higher = more signal.
Assay [4] in a line: binders of probe aFGF10 on microarray, primary screen, stem cell growth factor project, biochemical, small-molecule microarray, fluorescence 635/667 (AID 1071).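 Also: score merges 667 nm spot intensity and signal to noise from triplicate slides.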 Conditions: higher = more signal.
Assay [5] deals with Neurogenic locus notch homolog protein 2 (Homo sapiens) (UniProt Q04721). As to the kind of experiment: Notch2 binders on small-molecule microarrays, primary screen, biochemical, small-molecule microarray, 635 nm fluorescence, stem cell growth factors (AID 1073). The note with it: Notch2 binding, higher = more signal.
The target of assay [6] is Pro-neuregulin-1, membrane-bound isoform (Homo sapiens) (UniProt Q02297). Put plainly: NRG1 binders on small-molecule microarrays, primary screen, psychiatric disease protein project, biochemical, small-molecule microarray, fluorescence 635/667 (AID 1075).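 Also: score combines 667 nm spot fluorescence with signal to noise.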 Conditions: NRG1 binding, 635 nm fluorescence, higher = more signal.
Assay [7] relates to Neuregulin-1 EGF-like domain. Put plainly: binders of neuregulin-1 EGF-like domain, primary screen, biochemical, small-molecule microarray, 635 nm fluorescence (AID 1081).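 Also: binding of the protein to compounds printed on small-molecule microarray slides.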 The note with it: small-molecule microarray binding, higher = more signal.
A short description of assay [8]: FRG1 promoter luciferase signal modulators, primary screen, FRG1 inhibition for FSHD, cell-based, C2C12 myotubes, firefly/Renilla luciferase, luminescence (AID 1084). Conditions: higher = more signal, called active from +8 up or from −8 down.
A short description of assay [9]: binders of probe aFST on microarray, primary screen, stem cell growth factor project, biochemical, small-molecule microarray, fluorescence 635/667 (AID 1086).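 Also: score merges 667 nm fluorescence with signal-to-noise of each printed compound spot.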 The note with it: higher = more signal.
Assay [10] in a line: binders of probe aHhip on microarray, primary screen, stem cell growth factor project, biochemical, small-molecule microarray, fluorescence 635/667 (AID 1087).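 Also: score merges spot fluorescence at 667nm with spot signal to noise ratio.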 Conditions: higher = more signal.
The test system of assay [11] is PRMT1 (protein arginine N-methyltransferase 1). Put plainly: PRMT1 binders on small-molecule microarrays, primary screen, biochemical, small-molecule microarray, 635 nm fluorescence (AID 1088).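 Also: binding of Prmt1 protein to compounds spotted on small-molecule microarray slides.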 The note with it: small-molecule microarray binding, higher = more signal.
Assay [12] in a line: yeast growth modulation, basal conditions, primary screen, YJM789 clinical isolate, OD600, 24 h (AID 1089).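 Also: growth of clinical yeast isolate S. cerevisiae YJM 789 seeded 1000 cells per well; test concentration not given here.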 The note with it: S. cerevisiae YJM789 growth, higher = more signal, called active from +8 up or from −8 down.
The nature of assay [13]: fission yeast growth modulation, primary screen, strain 972, OD600, 24 h, no modulator (AID 1090).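 Also: basal condition with compound alone and no growth modifier present; test concentration not given here.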 The note with it: S. pombe 972 growth, higher = more signal, called active from +8 up or from −8 down.
A short description of assay [14]: S. cerevisiae growth modulation with rapamycin, primary screen, strain BY4716, OD600, 96 h (AID 1091). Also: test concentration not given here. Conditions: higher = more signal, called active from +8 up or from −8 down.
Assay [15] has as its target Torsin-1A-interacting protein 2 (Homo sapiens) (UniProt Q8NFQ8). Put plainly: LULL1 binders on small-molecule microarray, primary screen, cell lysate, human LULL1 lysate, 635/667 nm fluorescence (AID 1092).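 Also: score merges per-feature 667 nm fluorescence with signal-to-noise.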 Conditions: hLULL1 lysate binding, 635 nm fluorescence, higher = more signal.
Assay [16] can be described thus: E. coli growth modulation, two-sided OD650, primary screen, E. coli filamentation project, strain DRC41, 24 h (AID 1093).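 Also: MC1000 strain lacking acrAB efflux and sulA so SOS filamentation is blocked; test concentration not given here.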 The note with it: OD650, 24 h, higher = more signal, called active from +8 up or from −8 down.
Assay [17] is described as follows: small-molecule microarray binders of probe aLefty2, primary screen, biochemical, biotinylated probe, 635/667 nm fluorescence (AID 1094).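 Also: score merges spot fluorescence near 667 nm with spot signal-to-noise ratio.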 Conditions: higher = more signal.
Assay [18] has as its system Noggin (protein binding on small-molecule microarray). As to the kind of experiment: Noggin binders on small-molecule microarray, primary screen, biochemical, 635/667 nm fluorescence (AID 1095).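 Also: score merges 667 nm feature fluorescence with signal to noise over triplicate slides.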 The note with it: 635 nm fluorescence, higher = more signal.
Assay [19] deals with Neurogenic locus notch homolog protein 3 (Homo sapiens) (UniProt Q9UM47). As to the kind of experiment: NOTCH3 binders on small-molecule microarray, primary screen, biochemical, 635/667 nm fluorescence (AID 1096). The note with it: NOTCH3 binding, 635 nm fluorescence, higher = more signal.
The nature of assay [20]: small-molecule microarray binders of probe aEGFR, primary screen, biochemical, biotinylated probe, 635/667 nm fluorescence (AID 1097).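 Also: probe is a biotinylated anti-EGFR antibody binding compounds printed on slides; score combines fluorescence near 667 nm and signal to noise of each spot.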 Conditions: higher = more signal.

Calls of active or inactive are those of the source.

Chain of Neurogenic locus notch homolog protein 3 (Homo sapiens) (Q9UM47 whole entry, looked up): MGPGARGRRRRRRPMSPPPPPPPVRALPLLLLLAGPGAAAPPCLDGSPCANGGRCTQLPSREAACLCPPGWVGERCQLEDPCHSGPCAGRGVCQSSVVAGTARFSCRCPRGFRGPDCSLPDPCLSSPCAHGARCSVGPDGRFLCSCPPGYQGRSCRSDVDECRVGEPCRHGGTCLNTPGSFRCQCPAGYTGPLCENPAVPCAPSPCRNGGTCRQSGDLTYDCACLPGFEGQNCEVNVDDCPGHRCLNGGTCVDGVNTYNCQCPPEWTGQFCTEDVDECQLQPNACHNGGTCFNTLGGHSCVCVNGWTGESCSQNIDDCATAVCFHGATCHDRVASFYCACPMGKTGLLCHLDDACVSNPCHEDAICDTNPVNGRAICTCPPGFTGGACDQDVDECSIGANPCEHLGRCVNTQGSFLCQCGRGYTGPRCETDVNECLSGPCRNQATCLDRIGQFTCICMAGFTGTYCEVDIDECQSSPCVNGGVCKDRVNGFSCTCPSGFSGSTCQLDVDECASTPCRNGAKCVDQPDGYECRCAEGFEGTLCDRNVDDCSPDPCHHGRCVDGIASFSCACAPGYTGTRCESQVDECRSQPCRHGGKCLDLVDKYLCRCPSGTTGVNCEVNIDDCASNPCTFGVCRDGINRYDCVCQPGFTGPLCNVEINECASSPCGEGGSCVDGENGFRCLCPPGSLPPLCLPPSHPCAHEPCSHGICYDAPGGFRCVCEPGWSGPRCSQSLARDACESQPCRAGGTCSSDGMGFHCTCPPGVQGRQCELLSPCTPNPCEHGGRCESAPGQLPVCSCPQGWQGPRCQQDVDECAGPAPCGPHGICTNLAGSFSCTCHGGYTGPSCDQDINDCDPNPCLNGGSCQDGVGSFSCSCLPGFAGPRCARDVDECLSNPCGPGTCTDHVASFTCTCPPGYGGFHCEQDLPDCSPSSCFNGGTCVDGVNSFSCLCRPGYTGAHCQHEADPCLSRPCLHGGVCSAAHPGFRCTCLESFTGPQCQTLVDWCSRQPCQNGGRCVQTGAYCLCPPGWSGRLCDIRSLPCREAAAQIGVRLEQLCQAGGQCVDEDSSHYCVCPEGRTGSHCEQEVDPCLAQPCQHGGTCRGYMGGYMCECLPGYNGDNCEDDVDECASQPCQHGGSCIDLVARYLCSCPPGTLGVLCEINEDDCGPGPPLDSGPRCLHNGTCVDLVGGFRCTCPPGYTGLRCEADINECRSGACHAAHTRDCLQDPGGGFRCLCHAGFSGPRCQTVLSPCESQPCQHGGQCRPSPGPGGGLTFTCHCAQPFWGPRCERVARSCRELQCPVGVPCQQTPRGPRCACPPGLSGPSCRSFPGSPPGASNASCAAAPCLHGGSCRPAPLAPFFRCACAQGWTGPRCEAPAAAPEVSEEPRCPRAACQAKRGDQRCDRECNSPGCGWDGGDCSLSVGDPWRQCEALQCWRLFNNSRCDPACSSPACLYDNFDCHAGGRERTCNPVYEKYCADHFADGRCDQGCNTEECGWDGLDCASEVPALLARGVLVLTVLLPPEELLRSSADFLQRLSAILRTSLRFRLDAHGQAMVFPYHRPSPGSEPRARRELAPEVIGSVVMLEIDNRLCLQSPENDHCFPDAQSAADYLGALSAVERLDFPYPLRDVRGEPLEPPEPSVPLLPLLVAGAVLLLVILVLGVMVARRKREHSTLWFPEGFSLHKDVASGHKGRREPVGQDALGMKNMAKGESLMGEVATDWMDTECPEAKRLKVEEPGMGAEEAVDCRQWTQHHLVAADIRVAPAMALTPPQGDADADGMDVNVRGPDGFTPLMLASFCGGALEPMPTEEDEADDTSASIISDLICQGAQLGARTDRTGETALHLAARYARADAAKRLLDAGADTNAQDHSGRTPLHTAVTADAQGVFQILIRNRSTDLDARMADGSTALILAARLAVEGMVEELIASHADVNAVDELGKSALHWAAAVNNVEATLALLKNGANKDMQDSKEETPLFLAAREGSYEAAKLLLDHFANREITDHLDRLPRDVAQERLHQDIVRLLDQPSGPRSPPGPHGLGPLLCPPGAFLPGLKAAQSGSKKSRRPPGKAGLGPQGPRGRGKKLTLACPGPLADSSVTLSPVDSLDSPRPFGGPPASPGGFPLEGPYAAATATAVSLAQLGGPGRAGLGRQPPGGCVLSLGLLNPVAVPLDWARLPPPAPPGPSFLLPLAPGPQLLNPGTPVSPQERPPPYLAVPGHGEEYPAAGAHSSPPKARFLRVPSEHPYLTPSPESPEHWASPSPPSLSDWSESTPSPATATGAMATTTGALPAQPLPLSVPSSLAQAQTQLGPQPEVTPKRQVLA
Chain of Neurogenic locus notch homolog protein 2 (Homo sapiens) (Q04721 whole entry, looked up, canonical isoform): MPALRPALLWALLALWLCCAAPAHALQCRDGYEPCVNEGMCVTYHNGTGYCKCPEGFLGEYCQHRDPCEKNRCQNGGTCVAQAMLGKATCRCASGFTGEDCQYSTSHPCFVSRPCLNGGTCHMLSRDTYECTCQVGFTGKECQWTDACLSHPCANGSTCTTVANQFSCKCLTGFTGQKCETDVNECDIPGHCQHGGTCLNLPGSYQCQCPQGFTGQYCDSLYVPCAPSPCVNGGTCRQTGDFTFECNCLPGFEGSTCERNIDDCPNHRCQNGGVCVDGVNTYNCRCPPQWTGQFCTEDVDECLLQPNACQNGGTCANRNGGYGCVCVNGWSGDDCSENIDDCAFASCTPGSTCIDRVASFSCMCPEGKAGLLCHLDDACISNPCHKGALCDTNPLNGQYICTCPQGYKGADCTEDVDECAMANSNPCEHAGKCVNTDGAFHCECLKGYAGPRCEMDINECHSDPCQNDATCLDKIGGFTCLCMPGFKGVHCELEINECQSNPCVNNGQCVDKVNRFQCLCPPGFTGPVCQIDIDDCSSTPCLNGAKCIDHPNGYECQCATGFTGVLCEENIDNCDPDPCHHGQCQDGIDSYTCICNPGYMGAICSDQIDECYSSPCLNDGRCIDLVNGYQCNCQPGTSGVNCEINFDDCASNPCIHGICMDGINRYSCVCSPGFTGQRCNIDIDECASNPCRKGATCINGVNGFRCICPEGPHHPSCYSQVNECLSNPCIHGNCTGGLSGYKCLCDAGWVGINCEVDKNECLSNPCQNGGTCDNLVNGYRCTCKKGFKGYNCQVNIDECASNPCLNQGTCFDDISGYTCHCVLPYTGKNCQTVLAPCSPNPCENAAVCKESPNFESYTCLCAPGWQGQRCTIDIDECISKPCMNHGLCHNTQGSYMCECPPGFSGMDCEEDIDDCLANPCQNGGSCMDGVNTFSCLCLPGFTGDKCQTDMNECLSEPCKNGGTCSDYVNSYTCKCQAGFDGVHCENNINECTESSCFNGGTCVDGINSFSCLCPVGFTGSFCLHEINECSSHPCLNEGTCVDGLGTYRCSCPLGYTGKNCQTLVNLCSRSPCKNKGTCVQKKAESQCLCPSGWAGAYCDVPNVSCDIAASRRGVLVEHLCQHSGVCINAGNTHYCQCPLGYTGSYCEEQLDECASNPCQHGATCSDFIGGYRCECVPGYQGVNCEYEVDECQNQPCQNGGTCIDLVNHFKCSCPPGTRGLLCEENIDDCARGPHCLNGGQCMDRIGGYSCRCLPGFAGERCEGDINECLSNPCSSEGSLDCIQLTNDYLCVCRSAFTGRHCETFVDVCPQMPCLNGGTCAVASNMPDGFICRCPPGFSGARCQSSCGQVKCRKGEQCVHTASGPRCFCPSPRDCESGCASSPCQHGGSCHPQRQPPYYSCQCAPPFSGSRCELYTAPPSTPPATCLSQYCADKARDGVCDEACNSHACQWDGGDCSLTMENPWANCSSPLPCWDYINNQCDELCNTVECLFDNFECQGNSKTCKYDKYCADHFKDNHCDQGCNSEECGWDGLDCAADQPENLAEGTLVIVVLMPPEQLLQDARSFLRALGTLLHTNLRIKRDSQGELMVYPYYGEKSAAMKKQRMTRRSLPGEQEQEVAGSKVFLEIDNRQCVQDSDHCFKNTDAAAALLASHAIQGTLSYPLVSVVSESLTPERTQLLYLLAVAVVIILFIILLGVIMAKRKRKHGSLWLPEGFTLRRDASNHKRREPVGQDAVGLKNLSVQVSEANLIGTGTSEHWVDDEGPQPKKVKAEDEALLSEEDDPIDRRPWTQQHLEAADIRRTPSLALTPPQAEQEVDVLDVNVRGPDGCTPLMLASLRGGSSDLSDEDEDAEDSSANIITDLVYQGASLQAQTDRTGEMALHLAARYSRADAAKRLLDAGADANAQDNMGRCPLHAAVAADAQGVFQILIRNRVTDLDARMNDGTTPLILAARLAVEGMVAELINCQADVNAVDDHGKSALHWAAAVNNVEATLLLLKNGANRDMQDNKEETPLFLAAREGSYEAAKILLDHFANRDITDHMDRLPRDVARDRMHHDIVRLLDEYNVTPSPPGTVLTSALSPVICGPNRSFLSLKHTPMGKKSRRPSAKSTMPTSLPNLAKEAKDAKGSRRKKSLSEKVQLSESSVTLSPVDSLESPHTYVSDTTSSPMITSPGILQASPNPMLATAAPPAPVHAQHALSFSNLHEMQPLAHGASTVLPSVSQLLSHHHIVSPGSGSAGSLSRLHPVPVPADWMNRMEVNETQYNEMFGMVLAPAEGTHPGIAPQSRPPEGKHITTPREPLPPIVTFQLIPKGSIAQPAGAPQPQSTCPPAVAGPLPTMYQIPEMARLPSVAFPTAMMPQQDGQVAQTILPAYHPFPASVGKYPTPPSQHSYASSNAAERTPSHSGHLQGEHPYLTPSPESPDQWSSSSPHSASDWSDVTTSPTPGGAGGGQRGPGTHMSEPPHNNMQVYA

Regarding `CC(CCN1CCCc2nc(C)c(C)cc21)=NOC[C@@H](C)[C@H](OCc1ccccc1)C(C)C`, the composite z-score is -0.247 in assay [1]; -0.325 in assay [2]; -0.15 in [3]; -0.0055 in [4]; -0.766 in [5]; -0.162 in [6]. Moreover, the composite z-score is -0.995 in [7]; -0.342 in assay [9]; 0.236 in assay [10]; -0.0185 in assay [11]; 1.4 in assay [15]; -0.286 in assay [17]. For the same compound, the composite z-score was -0.187 in assay [18], -0.763 in assay [19] and -0.183 in assay [20]. In addition, the z-score is -0.14 (inactive) in [8]; -2.02 (inactive) in [12]; -1.8 (inactive) in [13]; -0.788 (inactive) in assay [14]; -0.287 (inactive) in [16].

Turning to `CC1(C)O[C@H]2O[C@H]([C@H](O)CON=C3[C@H]4CCn5c(=O)n(-c6ccccc6)c(=O)n5[C@H]4[C@H](O)[C@@H]4O[C@H]34)[C@H](O)[C@H]2O1`, the composite z-score in assay [1] is -0.278; in [2], 0.0391; in assay [3], -0.154; in assay [4], 0.157; in assay [5] it was 0.0872; in assay [6], 0.762. Further, the composite z-score in assay [7] is -0.431; in assay [9] it was -0.081; in [10], -0.0994; in [11], -0.626; in assay [15], -0.122; in [17] it was -0.212. The results for the composite z-score in [18], in [19] and in [20] were 0.426, -0.412 and -0.219, respectively. The z-score is -0.027 (inactive) in assay [8]; -0.638 (inactive) in [12]; -0.347 (inactive) in assay [13]; -0.215 (inactive) in [14]; 0.321 (inactive) in [16].

On to `COC(=O)[C@H](C)NC(=O)CCC1CC(OC(=O)NCc2cccc3ccccc23)CC2(CCCC(COC(=O)NCCc3ccccc3OC)O2)O1` (stereo not given in full), for which the composite z-score is -0.629 in assay [1]; 0.0902 in assay [2]; -0.076 in [3]; 0.612 in assay [4]; 1.24 in [5]; 1.15 in assay [6]. Further, the composite z-score in assay [7] was 1.21; in assay [9], 0.573; in [10], 0.24; in assay [11], 1.37; in assay [15], 2.38; in assay [17], -0.0179. For the same compound, the composite z-score in assay [18] was determined as 1.14; in assay [19], 0.817; in assay [20] it was 0.0066. Also, the z-score in assay [8] is 2.21 (inactive); in [12], 0.502 (inactive); in assay [13] it was 1.02 (inactive); in assay [14] it was 2.03 (inactive); in [16] it was 0.476 (inactive).

On to `CC(=O)OC[C@H]1O[C@H](CC=NOCC[C@@H]2C=C[C@H](OC(C)=O)[C@@H](COC(C)=O)O2)C=C[C@@H]1OC(C)=O`, for which the composite z-score in assay [1] was -0.544; in assay [2], 1.16; in assay [3], -0.13; in assay [4], 0.414; in [5], 0.29; in assay [6], -0.254. Further, the composite z-score in [7] is 0.537; in [9] it was 0.425; in [10], 0.0623; in assay [11], 1.46; in [15] it was 0.137; in assay [17], 0.0024. Besides, the figures for the composite z-score in assay [18], in [19] and in [20] were 0.772, 0.757 and 0.0707, respectively. The z-score in [8] is 1.06 (inactive); in [12], -0.996 (inactive); in assay [13] it was 0.526 (inactive); in assay [14], -0.0043 (inactive); in assay [16], 0.712 (inactive).

As to `COC(OC)[C@@H](C)[C@H](OC)[C@@H](C)[C@H](OC)c1ccccc1`, the composite z-score in assay [1] is -0.405; in assay [2], 0.594; in [3] it was -0.138; in assay [4], 0.238; in assay [5], -0.0257; in assay [6], -0.445. For the same compound, the composite z-score in assay [7] was -0.561; in assay [9], -0.0188; in [10] it was -0.0645; in [11] it was -0.478; in [15] it was -1.37; in [17], 0.308. The composite z-score in [18] was 0.467; in [19], 0.181; in [20], -0.117. Also, the z-score is -0.406 (inactive) in assay [8]; -1.94 (inactive) in [12]; -0.656 (inactive) in assay [13]; -0.213 (inactive) in assay [14]; 0.17 (inactive) in assay [16].

For `CO[C@@H]1C=CCC(=O)N[C@@H](C)C(=O)OC[C@@H](OC)[C@H](C)C=CCC(=O)OC[C@H]1C`, the composite z-score was -0.596 in assay [1]; 2.23 in assay [2]; -0.116 in [3]; -0.631 in assay [4]; -0.88 in assay [5]; -0.503 in assay [6]. In addition, the composite z-score was 0.233 in [7]; -0.045 in [9]; 0.0373 in assay [10]; 1.37 in assay [11]; -1.33 in [15]; -0.124 in [17]. Further, the composite z-score in assay [18] was 1.89; in assay [19], 0.312; in assay [20], -0.0357. Also, the z-score is -0.163 (inactive) in [8]; -0.563 (inactive) in assay [12]; -0.832 (inactive) in assay [13]; -0.333 (inactive) in assay [14]; 0.615 (inactive) in [16].
